Screening results deposited in PubChem BioAssay by National Center for Advancing Translational Sciences (NCATS).
Pf growth 96h: P. falciparum growth inhibition at 96 hours | Potency, µM (series often up to 28.7 µM), for the others: at the highest dose activity change, negative = inhibition, actives largely listed as inhibitors | P. falciparum luciferase reporter growth, 96 h | 320,000 tested, 6.9% active | AID 504834
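Compounds incubated with erythrocytes infected by luciferase-expressing P. falciparum (2% hematocrit, 0.05% parasitemia final) for 96 hours, 37 C in 5% CO2. Growth inhibition scored as decreased luciferase luminescence.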
Pf growth 48h: inhibits P. falciparum growth in the first generation, 48 h; Potency, µM (titrated, usually from 28.7 µM), for inactives: at the highest dose activity change, negative = inhibition, most hits filed as inhibitors; 310,000 tested, 5.9% active; P. falciparum luciferase growth in erythrocytes, 48 h; AID 504832
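Firefly luciferase activity from engineered P. falciparum reports growth; inhibitors lower the luminescent signal. Cultures contained 2% hematocrit erythrocytes at 0.1% final parasitemia.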
AMA1-RON2 inh: AMA1-RON2 (P. falciparum) interaction inhibition. AlphaScreen AMA1-biotinylated RON2 peptide binding. Potency, µM (series often up to 58.2 µM), inactives show top-dose activity change, negative = inhibition, actives largely listed as inhibitors. 360,000 tested, 0.2% active. AID 720542;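 further: 0% = vehicle wells and -100% = peptide control; nearly all actives have a fitted effect of over 45% in size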
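AMA1 (3D7) with his tag at 25 nM final met compounds first, then biotinylated RON2 peptide at 25 nM; detection used donor plus acceptor beads, 10 µg/mL apiece, read by AlphaScreen after 30 min at room temperature.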
VACV mCherry inh: inhibitors of vaccinia virus infection (mCherry reporter signal). Vaccinia virus mCherry reporter infection, fluorescence. Potency, µM (titrated, usually from 36.5 µM), without a hit: top-dose activity change, negative = inhibition, actives largely listed as inhibitors. 310,000 tested, 0.63% active. AID 720579; calls by dose curve; tested in A549 cells; further: nearly all actives have a fitted effect of over 35% in size
VACV Venus inh: inhibitors of vaccinia virus (Venus reporter); AID 720580; 330,000 tested, 0.46% active; Vaccinia virus Venus reporter expression, fluorescence; Potency, µM (titrated, usually from 36.5 µM), without a hit: at the top dose activity change, negative = inhibition, hits mostly inhibitors; calls by dose curve; tested in A549 cells; further: nearly all actives have a fitted effect of over 30% in size
* = called active by the depositor; i = inactive; u = inconclusive; x = no result given. Hits are enriched below; roughly 8.7% of the tested compounds scored in any of these assays. Unless noted, the call rests on the fitted dose curve; in most records, active means well fitted curve in the direction sought with a large enough effect; inconclusive means small, poorly fitted or top-dose-only effect, or another doubt; inactive means no such curve, though single readings can be large; an effect the other way counts as inactive or inconclusive. Unless noted, on the % scale 0 is the no-effect control and ±100 the full control effect; potency means the concentration at half of the fitted maximal effect.

SMILES	Pf growth 96h	Pf growth 48h	AMA1-RON2 inh	VACV mCherry inh	VACV Venus inh
COc1ccc(NS(=O)(=O)c2cc3[nH]c(=O)c(=O)[nH]c3cc2C)cc1Cl	x	x	x	-6%	-8%
CN1CCC(N(C)S(=O)(=O)c2ccc(NC(=O)c3ccc(S(=O)(=O)N(C)C)cc3)cc2)CC1	x	x	-2%	-15%	-20%
Cn1nc(-c2ccccc2)c(CSc2ccccc2)c1Cl	9.3µM*	x	63%	x	-26%
O=C(CN1C(=O)CSc2ccc(S(=O)(=O)N3CCCCC3)cc21)NCc1cccnc1	2.3µM*	u	-1%	x	x
COc1cc([N+](=O)[O-])cc(/C=C2/SC(=S)N(Cc3ccccc3)C2=O)c1O	9%	10µM*	-17%	299%	i
Cc1ccc(C(c2sc3ncnn3c2O)N2CCCCC2)cc1 (stereo not drawn)	u	u	10%	-4%	-21%
COc1cccc(C2=CC(=O)C[C@H](c3ccc(F)cc3)C2)c1	u	2.3µM*	-1%	i	-18%
CCCC(O)c1nc2ccccc2n1CCCCOc1ccc(OC)cc1 (stereo not drawn)	x	x	x	2%	9%
COc1ccc(C2=NC(C)(C)Cc3cc(OC)c(OC)cc32)cc1OC	u	-1%	1%	x	x
CCN(Cc1ccccc1)C(=O)Cn1c(=O)n(-c2ccc(Cl)c(Cl)c2)c(=O)c2c(C)c(C(=O)N(C)C)sc21	x	x	x	-8%	-4%
CN(CC(=O)NCCN1CCN(c2ccccc2)CC1)S(=O)(=O)c1ccc2c(c1)CCC(=O)N2	4.7µM*	x	3%	i	-9%
Cc1ccc(C)c(OCC(=O)Nc2ccc(S(=O)(=O)N3CCN(C)CC3)cc2)c1	u	u	-20%	-16%	-9%
Cc1ccc(S(=O)(=O)N2CCN(c3nc(C)c4c(c3C#N)CC(C)(C)OC4)CC2)cc1	-22%	6.6µM*	-4%	x	-15%
Cn1cnnc1SCC(=O)N1N=C2/C(=C/c3ccco3)CCCC2C1c1ccco1 (stereo not drawn)	10µM*	u	-9%	-11%	-3%
CCC(Cn1nnc2ccccc2c1=O)NC(=O)Nc1ccccc1OC (stereo not drawn)	x	x	x	-10%	-5%
Cc1nc(N2CCN(c3ccccn3)CC2)c2c(C)c(C(=O)N3CCN(c4ccccc4F)CC3)sc2n1	24%	8.3µM*	-14%	-26%	-21%
CCC1C(=NO)C(CC)C(c2ccccc2)NC1c1ccccc1 (stereo not drawn)	-29%	12µM*	-15%	-6%	-4%
CCN(CC)CCNC(=O)CCn1c(=O)c2cccn2c2cccnc21	x	x	x	6%	3%
COCc1ccc(CN2CCC(C(=O)Nc3cccc(-c4cscn4)c3)CC2)o1	6%	-8%	-10%	-25%	-20%
CC1CCN(S(=O)(=O)c2ccc3c(c2)N(CC(=O)NCc2ccccc2)C(=O)CO3)CC1	x	x	x	-23%	-9%
CCOc1ccc(NC(=O)N2CCN(c3nnc(C)c4c(C)n(-c5ccccc5)nc34)CC2)cc1	x	x	x	-14%	-15%
Cc1ccc(CN2CC[C@H]3C=CCc4cccc(c43)C2)cc1	u	5.2µM*	-25%	i	-6%
COc1cccc(O)c1CN1CCC2(CC1)c1ccccc1[C@@H](NC(=O)c1ccsc1)[C@@H]2OC	x	x	x	-13%	-1%
O=c1c2c3c(sc2n(CCN2CCOCC2)c(=O)n1Cc1ccco1)CCCCC3	2.6µM*	u	-8%	x	x
Cc1cc(NS(=O)(=O)c2ccc(NC(=O)/C=C/c3ccccc3)cc2)nc(C)n1	x	x	11%	-2%	-8%
SMILES	Pf growth 96h	Pf growth 48h	AMA1-RON2 inh	VACV mCherry inh	VACV Venus inh
Cc1cccc([C@@H]2[C@@H]3C(=O)N(Cc4ccccc4)C(=O)[C@@H]3[C@]3(Cc4ccccc4)C(=O)N(c4ccccc4)C(=O)N23)c1	8.3µM*	10µM*	0%	i	-19%
COc1cc(/C=N\Nc2nc3ccccc3o2)cc(OC)c1OC	19%	42%	10%	u	u
CCn1nc(C)c(NC(=O)CC23CC4CC(CC(C4)C2)C3)c1C	8.3µM*	-14%	1%	-16%	-17%
CN(C(=O)c1ccc2c(c1)N(Cc1ccccc1F)C(=O)c1ccccc1S2)C1CCCCC1	x	x	x	-6%	-3%
CC(=O)CSc1ccc(-c2nc3cc(C)c(C)cc3[nH]2)cn1	34%	-3%	7%	-26%	-13%
CCN1CCN(Cc2ccc(NC(=O)c3cc(NC(=O)c4nccnc4N)cc(OC)c3)cc2C(F)(F)F)CC1	1.5µM*	1.7µM*	-8%	-1%	-16%
Oc1ccc(Br)cc1-c1cc(-c2ccccc2)n[nH]1	3.3µM*	5.2µM*	92%	-12%	-28%
COc1ccc(O)c(C(=O)N2CCC3(CC2)c2ccccc2[C@@H](NC(=O)c2ccccn2)[C@@H]3OC)c1	x	x	x	-9%	13%
CSc1ccc(CCNC(=O)C2CCN(c3ncnc4c3nc3n4CCCCC3)CC2)cc1	x	x	x	i	-12%
CC1CCN(S(=O)(=O)c2ccc3c(c2)oc(=O)n3CC(=O)NC(C)c2ccccc2)CC1 (stereo not drawn)	x	x	x	-23%	-15%
